According to the supplement of paper PMC8728848:
Only a selection was taken, and the strongest signals are over-represented in it overall.

Experiments:
Test in all cases: glycan array binding signal (z-score within array); higher = stronger binding
Details in all cases: glycan notation: IUPAC condensed, linker removed
Fuc(a1-2)Gal = biological target: Fuc(a1-2)Gal
Outline: (§1)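 The Consortium for Functional Glycomics database supplied 3228 glycan arrays, of which those lacking an available protein sequence were dropped. The binding signal, a within-array Z-score, was averaged across arrays of the same protein sequence and across linkers. Negative scores can be read as non-binding.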

[1] = biological target: Fuc(a1-2)Gal(b1-4)GlcNAc(b1-2)Man(a1-3)[Fuc(a1-2)Gal(b1-4)GlcNAc(b1-2)Man(a1-6)]Man(b1-4)GlcNAc(b1-4)[Fuc(a1-6)]GlcNAc
Outline: as §1

[2] = biological target: Fuc(a1-2)Gal(b1-4)GlcNAc(b1-6)GalNAc
Outline: as §1

[3] = biological target: Fuc(a1-2)Gal(b1-4)[Fuc(a1-3)]GlcNAc(b1-3)Gal(b1-4)[Fuc(a1-3)]GlcNAc(b1-3)Gal(b1-4)[Fuc(a1-3)]GlcNAc
Outline: as §1

[4] = biological target: Fuc(a1-2)Gal6S(b1-3)GlcNAc6S
Outline: as §1

[5] = biological target: Fuc(a1-2)[Gal(a1-3)]Gal(b1-3)GlcNAc
Outline: as §1

[6] = biological target: Fuc(a1-2)[Gal(a1-3)]Gal(b1-4)GlcNAc
Outline: as §1

[7] = biological target: Fuc(a1-2)[Gal(a1-3)]Gal(b1-4)GlcNAc(b1-2)Man(a1-3)[Fuc(a1-2)[Gal(a1-3)]Gal(b1-4)GlcNAc(b1-2)Man(a1-6)]Man(b1-4)GlcNAc(b1-4)[Fuc(a1-6)]GlcNAc
Outline: as §1

[8] = biological target: Fuc(a1-2)[GalNAc(a1-3)]Gal(b1-4)GlcNAc(b1-2)Man(a1-3)[Fuc(a1-2)[GalNAc(a1-3)]Gal(b1-4)GlcNAc(b1-2)Man(a1-6)]Man(b1-4)GlcNAc(b1-4)GlcNAc
Outline: as §1

[9] = biological target: Fuc(a1-3)[Gal(b1-4)]GlcNAc(b1-6)[Gal(b1-3)GlcNAc(b1-3)]Gal(b1-4)Glc
Outline: as §1

[10] = biological target: Gal(a1-3)Gal(b1-4)GlcNAc(b1-2)Man(a1-3)[Gal(a1-3)Gal(b1-4)GlcNAc(b1-2)Man(a1-6)]Man(b1-4)GlcNAc(b1-4)GlcNAc
Outline: as §1

[11] = biological target: Gal(a1-3)Gal(b1-4)GlcNAc(b1-3)GalNAc
Outline: as §1

Gal(b1-2)Gal = biological target: Gal(b1-2)Gal
Outline: as §1

Gal(b1-3)Gal = biological target: Gal(b1-3)Gal
Outline: as §1

Gal(b1-3)GlcNAc = biological target: Gal(b1-3)GlcNAc
Outline: as §1

[12] = biological target: Gal(b1-3)GlcNAc(b1-3)Gal(b1-4)GlcNAc
Outline: as §1

[13] = biological target: Gal(b1-3)GlcNAc(b1-3)Gal(b1-4)GlcNAc(b1-3)Gal(b1-4)GlcNAc(b1-2)[Gal(b1-3)GlcNAc(b1-3)Gal(b1-4)GlcNAc(b1-3)Gal(b1-4)GlcNAc(b1-6)]Man(a1-6)[Gal(b1-3)GlcNAc(b1-3)Gal(b1-4)GlcNAc(b1-3)Gal(b1-4)GlcNAc(b1-2)Man(a1-3)]Man(b1-4)GlcNAc(b1-4)[Fuc(a1-6)]GlcNAc
Outline: as §1

[14] = biological target: Gal(b1-3)[Fuc(a1-4)]GlcNAc
Outline: as §1

[15] = biological target: Gal(b1-3)[Fuc(a1-4)]GlcNAc(b1-2)Man
Outline: as §1

[16] = biological target: Gal(b1-3)[GlcNAc(b1-6)]GalNAc
Outline: as §1

Gal(b1-4)GlcNAc = biological target: Gal(b1-4)GlcNAc
Outline: as §1

[17] = biological target: Gal(b1-4)GlcNAc(b1-2)Man(a1-3)[GlcNAc(b1-4)][Gal(b1-4)GlcNAc(b1-2)Man(a1-6)]Man(b1-4)GlcNAc(b1-4)GlcNAc
Outline: as §1

[18] = biological target: Gal(b1-4)GlcNAc(b1-2)[Gal(b1-4)GlcNAc(b1-4)]Man(a1-3)[Gal(b1-4)GlcNAc(b1-2)[Gal(b1-4)GlcNAc(b1-6)]Man(a1-6)]Man(b1-4)GlcNAc(b1-4)GlcNAc
Outline: as §1

[19] = biological target: Gal(b1-4)GlcNAc(b1-3)Gal(b1-4)Glc
Outline: as §1

[20] = biological target: Gal(b1-4)GlcNAc(b1-3)Gal(b1-4)GlcNAc(b1-3)[Gal(b1-4)GlcNAc(b1-3)Gal(b1-4)GlcNAc(b1-6)]GalNAc
Outline: as §1

[21] = biological target: Gal(b1-4)GlcNAc(b1-3)GalNAc
Outline: as §1

Gal3S(b1-3)GalNAc = biological target: Gal3S(b1-3)GalNAc
Outline: as §1

B1: Tp0751, 83732 (protein)
chain: MSYYHHHHHHLESTSLYKKAGFQHGHVPPRRIPPHDTFGALPTAALPSNARDTAAHPSDTADNTSGSSTTTDPRSHGNAPPAPVGGAAQTHTQPPVQTAMRIALWNRATHGEQGALQHLLAGLWIQTEISPNSGDIHPLLFFDREHAEITFSRASVQEIFLVDSAHTHRKTVSFLTRNTAISSIRRRLEVTFESHEVIHVRAVEDVARLKIGSTSMWDGQYTRYHAGPASAPSP
- glycan array binding signal (z-score) (Fuc(a1-2)Gal): -0.265
- glycan array binding signal (z-score) [1]: 1.64
- glycan array binding signal (z-score) [2]: -0.071
- glycan array binding signal (z-score) [3]: 0.013
- glycan array binding signal (z-score) [4]: 1.11
- glycan array binding signal (z-score) [5]: 1.77
- glycan array binding signal (z-score) [6]: 0.066
- glycan array binding signal (z-score) [7]: -0.276
- glycan array binding signal (z-score) [8]: 0.638
- glycan array binding signal (z-score) [9]: 0.413
- glycan array binding signal (z-score) [10]: 0.262
- glycan array binding signal (z-score) [11]: -0.025
- glycan array binding signal (z-score) (Gal(b1-2)Gal): 2.31
- glycan array binding signal (z-score) (Gal(b1-3)Gal): 0.017
- glycan array binding signal (z-score) (Gal(b1-3)GlcNAc): -0.323
- glycan array binding signal (z-score) [12]: -0.382
- glycan array binding signal (z-score) [13]: -0.07
- glycan array binding signal (z-score) [14]: -0.004
- glycan array binding signal (z-score) [15]: -0.163
- glycan array binding signal (z-score) [16]: -0.373
- glycan array binding signal (z-score) (Gal(b1-4)GlcNAc): 0.21
- glycan array binding signal (z-score) [17]: -0.493
- glycan array binding signal (z-score) [18]: 0.31
- glycan array binding signal (z-score) [19]: -0.441
- glycan array binding signal (z-score) [20]: 1.78
- glycan array binding signal (z-score) [21]: -0.427
- glycan array binding signal (z-score) (Gal3S(b1-3)GalNAc): 3.13
